According to PubChem BioAssay:
Active and inactive are the calls of the source.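 Rule for the calls, unless noted: active = inhibition at or above 50% at 10 µM; inactive = inhibition below 50%.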

Key:
[1] = inhibitors of TNFa-induced NFkB p65 translocation, primary screen, imaging, HUVEC, MLSMR starter and 10KST1 sets (AID 438;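 active = inhibition above 20% together with a positive visual image hit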;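 note: compound added about 3h40 before a 20 min TNFalpha stimulation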;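 for inhibition: signal is the nuclear over cytoplasmic p65 intensity ratio per well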); conditions: HUVEC TNFa-induced p65 nuclear translocation; cell count: measured here: nuclei count (cytotoxicity indicator), at 2.08 µM; inhibition: at 2 µM, stronger effect = higher value, 0% TNFa-plus-vehicle, 100% no-TNFa wells
[2] = inhibitors of mutant huntingtin aggregation, primary screen, imaging, exon1htt(103Q)mCFP cells, high-content imaging (AID 483;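 active = visual image review flags a hit and inhibition of aggregation exceeds 20%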;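 note: compound exposure lasted 3 days before fixation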;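 for nuclei count: percent of the per-plate median nuclei count of sample wells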); conditions: exon1htt(103Q)mCFP cell line, aggregate imaging, at 2 µM; inhibition of aggregation: stronger effect = higher value; nuclei count: measured here: cell count, toxicity
[3] = inhibitors of E-selectin induction by TNFa, primary screen, imaging, HUVEC, immunofluorescence, MLSMR starter and 10KST1 sets (AID 487;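 active = visually confirmed hit in the image check and inhibition above 20%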;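 for inhibition: signal is fraction of cell area covered by stained E-selectin grains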;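 for nuclei count: 100% = median nuclei count of all wells on the same plate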); conditions: HUVEC TNFalpha-induced E-selectin immunofluorescence imaging, at 2 µM; inhibition: stronger effect = higher value; nuclei count: measured here: cell number, toxicity
[4] = biological target: Voltage-gated potassium channel subunit beta-2 (Rattus norvegicus) (UniProt P62483); test: KvBeta enzyme negative modulators, primary screen, biochemical, NADPH fluorescence (AID 622;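 active = fluorescence slope higher than the sample average by over 3 SD, cut at about -0.22 in these data, passing the limit was not always enough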;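 note: slope of raw intensity against log time taken from 70 to 1610 s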); conditions: recombinant KvBeta, 4-cyanobenzaldehyde reduction, at 10 µM, stronger effect = higher value
[5] = biological target: Voltage-gated potassium channel subunit beta-2 (Rattus norvegicus) (UniProt P62483); test: KvBeta positive modulators, primary screen, biochemical, NADPH fluorescence (AID 623;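 active = NADPH fluorescence slope more negative than the mean of all samples by about 3 SD, 99.7% confidence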;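 note: fluorescence intensity change per second fitted from 20 to 320 s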); conditions: Recombinant KvBeta, NADPH fluorescence decrease slope, 10 min; at 10 µM; stronger effect = lower value
[6] = biological target: Alpha-2C adrenergic receptor (Homo sapiens) (UniProt P18825); test: modulators of alpha2C/GIRK thallium flux, primary screen, cell-based, HEK293 alpha2C/GIRK1/2 (AID 624;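 active = fluorescence slope after compound addition differing from the mean of all screened samples at 99.7% confidence, in either direction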;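 note: slope of fluorescence ratio to pre-addition baseline per second over 15 to 24 s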); conditions: thallium flux BTC fluorescence, at 10 µM, actives lie on both sides
[7] = inhibitors of Sendai virus-induced IRF3 signaling, primary screen, TLR/RLR signaling modifier project, cell-based, Sendai virus stimulus, luciferase, 10K MLSCN set (AID 602276); conditions: HEK293 RL24 IRF3 luciferase reporter, at 10 µM, stronger effect = higher value;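 note: firefly luciferase from ISG56 promoter only with Renilla not read in this screen; 0% = Sendai virus plus DMSO and 100% = medium plus DMSO without virus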
[8] = inhibitors of poly I:C-induced TLR3 signaling, primary screen, cell-based, poly I:C stimulus, luciferase, 10K MLSCN set (AID 602277;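 active = inhibition of the reporter signal at or above 50%; inactive = inhibition below 50%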); conditions: HEK293-TLR3 RL24 IRF3 luciferase reporter, at 10 µM, stronger effect = higher value

Sequence of Voltage-gated potassium channel subunit beta-2 (Rattus norvegicus) (P62483 whole entry, looked up): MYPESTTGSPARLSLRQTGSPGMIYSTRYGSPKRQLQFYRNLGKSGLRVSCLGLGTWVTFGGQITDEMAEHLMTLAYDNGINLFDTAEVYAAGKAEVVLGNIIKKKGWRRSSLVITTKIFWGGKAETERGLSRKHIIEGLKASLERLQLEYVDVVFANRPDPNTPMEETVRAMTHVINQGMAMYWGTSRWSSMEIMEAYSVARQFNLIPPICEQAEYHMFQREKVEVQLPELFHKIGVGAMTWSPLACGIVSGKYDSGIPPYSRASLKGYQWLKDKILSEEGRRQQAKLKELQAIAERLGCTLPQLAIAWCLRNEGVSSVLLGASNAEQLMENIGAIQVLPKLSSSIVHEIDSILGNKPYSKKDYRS
Sequence of Alpha-2C adrenergic receptor (Homo sapiens) (P18825 whole entry, looked up): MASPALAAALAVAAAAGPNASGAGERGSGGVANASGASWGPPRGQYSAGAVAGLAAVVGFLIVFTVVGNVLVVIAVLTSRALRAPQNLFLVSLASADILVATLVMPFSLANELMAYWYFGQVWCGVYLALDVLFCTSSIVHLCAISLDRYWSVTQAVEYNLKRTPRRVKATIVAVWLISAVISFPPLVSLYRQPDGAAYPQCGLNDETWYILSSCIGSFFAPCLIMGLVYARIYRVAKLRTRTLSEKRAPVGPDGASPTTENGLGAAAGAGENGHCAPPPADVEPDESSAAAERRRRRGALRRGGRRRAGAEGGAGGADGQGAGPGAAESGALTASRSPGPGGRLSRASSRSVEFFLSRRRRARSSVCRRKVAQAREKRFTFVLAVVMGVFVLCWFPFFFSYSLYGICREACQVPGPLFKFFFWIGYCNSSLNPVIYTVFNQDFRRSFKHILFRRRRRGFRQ

CCc1nc(N)c(C#N)c(-c2ccncc2)c1C
cell count [1]: 598 | inhibition [1]: 6.3% (inactive) | inhibition of aggregation [2]: -19.7% (inactive) | nuclei count [2]: 100% | inhibition [3]: -24.5% (inactive) | nuclei count [3]: 106% | fluorescence slope [4]: -0.605 (inactive) | NADPH fluorescence slope [5]: -3.1e-05 (inactive) | slope [6]: 0.00327 (inactive) | inhibition [7]: 9.38% (inactive) | inhibition [8]: 19.4% (inactive)

CCOC(=O)c1cccc(NC(=O)c2ccco2)c1
cell count [1]: 690 | inhibition [1]: 2.9% (inactive) | inhibition of aggregation [2]: -3.3% (inactive) | nuclei count [2]: 100% | inhibition [3]: 38.8% (inactive) | nuclei count [3]: 97% | fluorescence slope [4]: -0.387 (inactive) | NADPH fluorescence slope [5]: -6e-05 (inactive) | slope [6]: 0.00541 (inactive) | inhibition [7]: -16.7% (inactive) | inhibition [8]: -83.6% (inactive)

CCOC(=O)c1cc2c(=O)n3ccccc3nc2n(CCCOC)c1=NC(C)=O
cell count [1]: 657 | inhibition [1]: 11.2% (inactive) | inhibition of aggregation [2]: 21.5% (inactive) | nuclei count [2]: 94.4% | inhibition [3]: -33.6% (inactive) | nuclei count [3]: 82.5% | fluorescence slope [4]: -0.133 (active) | NADPH fluorescence slope [5]: 1.2e-05 (inactive) | slope [6]: 0.00482 (inactive) | inhibition [7]: 1.75% (inactive) | inhibition [8]: 9.93% (inactive)

O=C(c1ccc2nc(N3CCOCC3)sc2c1)N1CCCC1
cell count [1]: 708 | inhibition [1]: -11.2% (inactive) | inhibition of aggregation [2]: 6% (inactive) | nuclei count [2]: 62.7% | inhibition [3]: -70.6% (inactive) | nuclei count [3]: 116% | fluorescence slope [4]: -0.564 (inactive) | NADPH fluorescence slope [5]: -2.7e-05 (inactive) | slope [6]: 0.00689 (inactive) | inhibition [7]: 3.55% (inactive) | inhibition [8]: 3.65% (inactive)

Cc1cc(C)cc(-n2nnc(C(=O)NCc3ccco3)c2N)c1
cell count [1]: 500 | inhibition [1]: 0.2% (inactive) | inhibition of aggregation [2]: -20.1% (inactive) | nuclei count [2]: 119% | inhibition [3]: -36.2% (inactive) | nuclei count [3]: 107% | fluorescence slope [4]: -0.557 (inactive) | NADPH fluorescence slope [5]: -1.1e-05 (inactive) | slope [6]: 0.00643 (inactive) | inhibition [7]: -5.79% (inactive) | inhibition [8]: 100% (active)

FC(F)(F)c1cc(-c2ccco2)nc(NCc2ccco2)n1
cell count [1]: 589 | inhibition [1]: 14.6% (inactive) | inhibition of aggregation [2]: 28.3% (inactive) | nuclei count [2]: 95.5% | inhibition [3]: -24.3% (inactive) | nuclei count [3]: 94.8% | fluorescence slope [4]: -0.194 (inactive) | NADPH fluorescence slope [5]: -3e-05 (inactive) | slope [6]: 0.00472 (inactive) | inhibition [7]: 14.2% (inactive) | inhibition [8]: 13.8% (inactive)

COc1ccccc1NC(=O)c1oc2ccccc2c1NC(=O)c1cc(OC)c(OC)c(OC)c1
cell count [1]: 582 | inhibition [1]: -7.6% (inactive) | inhibition of aggregation [2]: -17.1% (inactive) | nuclei count [2]: 85.7% | inhibition [3]: 25.8% (inactive) | nuclei count [3]: 60.4% | fluorescence slope [4]: -0.36 (inactive) | NADPH fluorescence slope [5]: -9.5e-06 (inactive) | slope [6]: 0.00886 (inactive) | inhibition [7]: 36% (inactive) | inhibition [8]: 65.9% (active)

COc1ccccc1N1CC(O)=C(c2nc3ccccc3c(=O)[nH]2)C1=N
cell count [1]: 399 | inhibition [1]: 1.4% (inactive) | inhibition of aggregation [2]: 22.7% (inactive) | nuclei count [2]: 62.7% | inhibition [3]: -73.7% (inactive) | nuclei count [3]: 126% | fluorescence slope [4]: -0.546 (inactive) | NADPH fluorescence slope [5]: -3.6e-05 (inactive) | slope [6]: 0.00655 (inactive) | inhibition [7]: 11.7% (inactive) | inhibition [8]: 28.7% (inactive)

O=C1CCCCCN1CSc1nc2ccccc2s1
cell count [1]: 686 | inhibition [1]: -17.2% (inactive) | inhibition of aggregation [2]: -3.1% (inactive) | nuclei count [2]: 106% | inhibition [3]: 7.2% (inactive) | nuclei count [3]: 97.6% | fluorescence slope [4]: -0.433 (inactive) | NADPH fluorescence slope [5]: -0.000138 (inactive) | slope [6]: 0.00664 (inactive) | inhibition [7]: 18.8% (inactive) | inhibition [8]: 27.7% (inactive)

CCOC(=O)N1CCC(NC(=O)C2CCN(S(=O)(=O)c3cccc4cccnc34)CC2)CC1
cell count [1]: 595 | inhibition [1]: 1.8% (inactive) | inhibition of aggregation [2]: -71.5% (inactive) | nuclei count [2]: 11.3% | inhibition [3]: 9.6% (inactive) | nuclei count [3]: 107% | fluorescence slope [4]: -0.558 (inactive) | NADPH fluorescence slope [5]: -2.8e-05 (inactive) | slope [6]: 0.00729 (inactive) | inhibition [7]: 12% (inactive) | inhibition [8]: 35.6% (inactive)

Cc1ccc(S(=O)(=O)N(CCO)c2cc3c(s2)CCCC3)cc1
cell count [1]: 689 | inhibition [1]: -0.8% (inactive) | inhibition of aggregation [2]: 20.5% (inactive) | nuclei count [2]: 73.1% | inhibition [3]: -151% (inactive) | nuclei count [3]: 117% | fluorescence slope [4]: -0.404 (inactive) | NADPH fluorescence slope [5]: -2.1e-05 (inactive) | slope [6]: 0.00447 (inactive) | inhibition [7]: 9.96% (inactive) | inhibition [8]: 21.8% (inactive)

CC(C)OCCCNC(=O)c1cc2c(s1)CS(=O)(=O)C2
cell count [1]: 215 | inhibition [1]: 1.9% (inactive) | inhibition of aggregation [2]: 7.5% (inactive) | nuclei count [2]: 80.8% | inhibition [3]: 25.9% (inactive) | nuclei count [3]: 103% | fluorescence slope [4]: -0.352 (inactive) | NADPH fluorescence slope [5]: -5.6e-05 (inactive) | slope [6]: 0.0057 (inactive) | inhibition [7]: 5.68% (inactive) | inhibition [8]: 5.21% (inactive)

CCOC(=O)C1CCN(C(=O)COc2ccc(S(=O)(=O)NC(C)C)cc2Cl)CC1
cell count [1]: 718 | inhibition [1]: 1.5% (inactive) | inhibition of aggregation [2]: 9% (inactive) | nuclei count [2]: 109% | inhibition [3]: -3.9% (inactive) | nuclei count [3]: 97.5% | fluorescence slope [4]: -0.46 (inactive) | NADPH fluorescence slope [5]: -1.1e-05 (inactive) | slope [6]: 0.00357 (inactive) | inhibition [7]: 12% (inactive) | inhibition [8]: 9.55% (inactive)

COc1ccc(S(=O)(=O)N2CCC(C(=O)NCc3ccco3)CC2)cc1
cell count [1]: 245 | inhibition [1]: -0.2% (inactive) | inhibition of aggregation [2]: 1.8% (inactive) | nuclei count [2]: 99.6% | inhibition [3]: -290% (inactive) | nuclei count [3]: 114% | fluorescence slope [4]: -0.418 (inactive) | NADPH fluorescence slope [5]: -2.7e-05 (inactive) | slope [6]: 0.00415 (inactive) | inhibition [7]: 7.79% (inactive) | inhibition [8]: 9.56% (inactive)
